About 3,900 (1.1%) of roughly 360,000 compounds were called active.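 How the source made its calls: active means mean replicate inhibition score of at least 50 and every replicate individually at or above 50; inconclusive means only one of the two criteria met; inactive means mean below 50 and not all replicates reaching 50.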 What follows is part of a selection rich in actives, with near analogues and random picks from the rest.

The nature of the assay: blockers of JRFL envelope-mediated fusion – HeLa-JRFL effector, CEM21 target cells, luciferase, primary screen (AID 651610).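 Further: 0% = plate neutral controls and 100% = maraviroc near 300 nM.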 Conditions: HeLa-JRFL Env/CEM21 cell fusion, stronger effect = higher value; at 16.7 µM unless noted.
As for `C[C@@H]1CN([C@H](C)CO)C(=O)c2cccc(NS(C)(=O)=O)c2O[C@@H]1CN(C)C(=O)Nc1cccc2ccccc12`, the inhibition (usually the change of the read-out against control, counted positive when it falls) was -1.18% (inactive).

Take `Cc1ccc(S(=O)(=O)N(C)C[C@@H]2Oc3ccc(NS(=O)(=O)c4cn(C)cn4)cc3C(=O)N([C@@H](C)CO)C[C@H]2C)cc1`: the inhibition was -17.6% (inactive).

Turning to `CC[C@]1(C(=O)OC)[C@H]2C(=O)N(Cc3ccccc3)C(=O)[C@H]2[C@H]2CN=C(SCc3ccc(C#N)cc3)N21`, the inhibition was 87.6% [at 12.3 µM] (active).

Consider `CCN(C[C@H]1N[C@@](Cc2ccccc2)(C(=O)OC)[C@H]2C(=O)N(Cc3ccccc3)C(=O)[C@@H]12)C(=O)c1ccc(C)cc1`, for which the inhibition is -47.2% [at 12.3 µM] (inactive).

With `C[C@H](CO)N1C[C@H](C)[C@@H](CN(C)C(=O)Nc2ccc(F)cc2)OCCCC[C@H](C)Oc2ccc(NC(=O)c3ccncc3)cc2C1=O`, the inhibition is -27.7% (inactive).

In the case of `COc1cncc(-c2cnc3sc(NCCc4ccccn4)nn23)c1`, the inhibition is 61.5% [at 12.3 µM] (active).

Consider `COc1ccccc1-c1cn(CC[C@H]2CC[C@H](NC(=O)Cc3ccccn3)[C@H](CO)O2)nn1`, for which the inhibition is 1.37% (inactive).

`C[C@@H]1CN([C@H](C)CO)C(=O)c2cccc(N(C)C)c2O[C@H]1CN(C)S(=O)(=O)c1cn(C)cn1`: the inhibition is -2.57% (inactive).

Turning to `Cc1ccccc1S(=O)(=O)N[C@H]1CC[C@@H](CCn2cc(Cc3ccccc3)nn2)O[C@H]1CO`, the inhibition was 0.428% (inactive).

Consider `COCC(=O)N(C)C[C@H]1Oc2ncc(-c3ccc(C)cc3)cc2C(=O)N([C@@H](C)CO)C[C@@H]1C`, for which the inhibition is -0.608% (inactive).

As for `CC1(C(=O)NCc2cccc3ccccc23)CCN1Cc1ccc(-c2ccccc2)o1` (configuration not stated), the inhibition is 102% [at 12.3 µM] (active).

Consider `CCCN1C[C@@H](C)[C@@H](OC)CN(C)C(=O)c2ccc(NC(=O)Nc3cccc(F)c3)cc2OC[C@@H]1C`, for which the inhibition was -6.04% (inactive).

Take `COC(=O)[C@]12C[C@H](CC(=O)NCCCCc3ccccc3)C(=O)N(Cc3ccc4c(c3)OCO4)C1=C[C@H](C(C)(C)C)O[C@@H]2C`: the inhibition is -19.5% [at 12.3 µM] (inactive).

As to `CCCNC(=O)N(C)C[C@H]1Oc2ncc(C#Cc3ccncc3)cc2C(=O)N([C@@H](C)CO)C[C@@H]1C`, the inhibition is 0.597% (inactive).

Regarding `O=C(O)C1CCN(C(=O)c2cc(F)cc3c2OCOC3)CC1`, the inhibition was -1.42% [at 12.3 µM] (inactive).

Regarding `C[C@H](CO)N1C[C@H](C)[C@H](CN(C)S(=O)(=O)c2ccc(F)cc2)Oc2ncc(-c3ccc(F)cc3)cc2C1=O`, the inhibition was 24.9% (inactive).

In the case of `CN(C)CCN(C(=O)C1=COCCO1)c1nc2ccc(Cl)cc2s1`, the inhibition is -71.9% [at 12.3 µM] (inactive).

As for `COC(=O)[C@H](CC(C)C)NS(=O)(=O)c1c(F)cccc1F`, the inhibition is -17.9% [at 12.3 µM] (inactive).

For `C[C@@H]1CCCCO[C@H](CN(C)Cc2ccc3c(c2)OCO3)[C@@H](C)CN([C@H](C)CO)C(=O)c2cc(N(C)C)ccc2O1`, the inhibition was -11.2% (inactive).

Consider `COc1ccc(Cl)cc1NC(=O)CN(C)C(=O)CCCc1c[nH]c2ccccc12`, for which the inhibition is 75.6% [at 12.3 µM] (active).

`C[C@H](CO)N1C[C@H](C)[C@@H](CN(C)C(=O)Nc2ccc3c(c2)OCO3)Oc2ccc(NS(=O)(=O)c3ccc(Cl)cc3)cc2CC1=O`: the inhibition was -30.5% (inactive).

In the case of `CCN(CC)C(=O)C1=C(C)N(Cc2ccccc2)C(=O)C(CC(=O)NC(c2ccccc2)c2ccccc2)C1` (configuration not stated), the inhibition is -23.1% [at 12.3 µM] (inactive).

For `CC[C@]1(C(=O)OC)[C@H]2C(=O)N(Cc3ccccc3)C(=O)[C@H]2[C@H]2CN=C(SCc3ccccc3)N21`, the inhibition was 93.6% [at 12.3 µM] (active).

Take `O=C(NC[C@H]1CC[C@@H]2[C@@H](CN2S(=O)(=O)c2ccccc2F)O1)C1CCCCC1`: the inhibition was 5.54% (inactive).

As for `CSCCC(C(=O)NC(C)(C)C)n1c(-c2ccccc2)nc2ccccc21` (configuration not stated), the inhibition was 56.4% [at 12.3 µM] (active).

Consider `O=C(NCc1ccc2c(c1)OCO2)C12CC3CC(CC(C3)C1)C2`, for which the inhibition was 8.77% [at 12.3 µM] (inactive).

Regarding `C[C@H]1CN([C@@H](C)CO)C(=O)Cc2cc(NC(=O)Nc3ccc(F)cc3)ccc2O[C@H]1CN(C)S(=O)(=O)c1ccccc1`, the inhibition is 54% (inactive).

Consider `C[C@@H]1CN([C@@H](C)CO)C(=O)c2cc(NC(=O)Nc3ccc4c(c3)OCO4)ccc2O[C@@H]1CN(C)C(=O)Nc1ccc2c(c1)OCO2`, for which the inhibition was 16% (inactive).

Consider `C/C(=N/NC(=O)c1ccncc1)c1ccc2c(c1)OCO2`, for which the inhibition was -13.1% [at 12.3 µM] (inactive).

In the case of `N#C[C@@H]1[C@@H](c2ccc(-c3ccccc3F)cc2)[C@@H](CO)N1C(=O)C1CC1`, the inhibition is -18.6% (inactive).

Turning to `Cn1c(=O)c2c(nc(NCCc3ccccc3)n2Cc2ccccc2)n(C)c1=O`, the inhibition was 86.6% [at 12.3 µM] (active).

`CO[C@H]1CN(C)C(=O)c2ccc(NS(=O)(=O)c3ccccc3)cc2OC[C@@H](C)N(Cc2nccs2)C[C@@H]1C`: the inhibition is -11.1% (inactive).

Consider `CC(C)C(C)NC(=O)COc1nc2ccccc2nc1N(C)C1CCCCC1` (configuration not stated), for which the inhibition was 17.4% [at 12.3 µM] (inactive).

With `C[C@H](CO)N1C[C@H](C)[C@H](CN(C)Cc2ccncc2)Oc2ncc(C#Cc3cccc(F)c3)cc2C1=O`, the inhibition was 7.42% (inactive).

For the compound `Cc1ccc(S(=O)(=O)Nc2cccc3c2O[C@@H](CN(C)C(=O)Nc2ccccc2)[C@H](C)CN([C@@H](C)CO)C3=O)cc1`, the inhibition is 8.55% (inactive).

`COc1ccccc1C(=O)COC(=O)CNS(=O)(=O)c1ccc(NC(C)=O)cc1`: the inhibition is -8.08% [at 12.3 µM] (inactive).

Take `C/C=C/c1ccc2c(c1)O[C@H](CN(C)C(=O)C1CCCCC1)[C@@H](C)CN([C@@H](C)CO)S2(=O)=O`: the inhibition is 8.29% (inactive).

On to `Cc1cccc(Nc2nc(NCCO)nc(N3CCCC3)n2)c1`, for which the inhibition is -14.8% [at 12.3 µM] (inactive).

On to `O=C(COc1cc(Cl)c(Cl)cc1Cl)NCCc1ccccn1`, for which the inhibition is -1.39% [at 12.3 µM] (inactive).

In the case of `C/C=C/c1cnc2c(c1)C(=O)N([C@@H](C)CO)C[C@@H](C)[C@H](CN(C)C(=O)c1cnccn1)O2`, the inhibition was 4.56% (inactive).

For the compound `Cc1nn(Cc2ccc(F)cc2)c(C)c1NC(=O)c1cccnc1Cl`, the inhibition was 0.276% [at 12.3 µM] (inactive).

Consider `CCCOc1ccc(F)cc1-c1cc(C(=O)NCc2ccc(F)cc2)[nH]n1`, for which the inhibition is -16.3% [at 12.3 µM] (inactive).

Consider `CC(C)NC(=O)N(C)C[C@@H]1Oc2ccc(NC(=O)Cn3cnnn3)cc2CC(=O)N([C@H](C)CO)C[C@H]1C`, for which the inhibition was 13.5% (inactive).

On to `COc1ccc(C(CNC(=O)c2cccc(NS(=O)(=O)c3ccc(C)c(F)c3)c2)N2CCCC2)cc1` (configuration not stated), for which the inhibition is -23.5% [at 12.3 µM] (inactive).

As to `CCN1C(=O)[C@@H]2[C@@H](c3ccc(-c4ccccc4)cc3)N3CCCC[C@@]3(C(=O)OC)[C@@H]2C1=O`, the inhibition was -3.15% [at 12.3 µM] (inactive).

In the case of `C[C@H]1CN([C@@H](C)CO)C(=O)c2cc(-c3cccnc3)cnc2O[C@@H]1CN(C)C(=O)C1CC1`, the inhibition is 1.19% (inactive).

Turning to `CC(C)CC(COCc1ccc(Cl)cc1)N1CCN(C(=O)c2ccc(C(F)(F)F)cc2)CCC1=O` (configuration not stated), the inhibition is 65.7% [at 12.3 µM] (active).

As to `Cc1ccc(S(=O)(=O)NCCC(=O)OCC(=O)N(C)c2ccccc2)cc1`, the inhibition is -4.53% [at 12.3 µM] (inactive).

Consider `CCCCC1(C(=O)OCC)NC(c2ccc(O)cc2)C2C(=O)N(c3ccccc3)C(=O)C21` (configuration not stated), for which the inhibition was 2.85% [at 12.3 µM] (inactive).

Consider `COCCNc1nc(NCc2ccc(NC(C)=O)cc2)c2sccc2n1`, for which the inhibition is -25.8% [at 12.3 µM] (inactive).

`CN1C(=O)c2cc(NC(=O)Cc3cccs3)ccc2OC[C@@H]2O[C@@H](CC(=O)N[C@@H]3CCN(Cc4ccccc4)C3)CC[C@H]21`: the inhibition was -14% (inactive).

For the compound `COc1ccc(-c2nn(C)c(=O)c3ccccc23)cc1NC(=O)COc1ccccc1`, the inhibition is 79.8% [at 12.3 µM] (active).

`CC(C)NC(=O)N(C)C[C@H]1Oc2ccc(NS(=O)(=O)c3cn(C)cn3)cc2CC(=O)N([C@@H](C)CO)C[C@H]1C`: the inhibition is -7.65% (inactive).

On to `Cc1cc(CNC(=O)c2cccc([N+](=O)[O-])c2)c2ccccc2n1`, for which the inhibition is 60.8% [at 12.3 µM] (active).

As to `C[C@H]1CCCCO[C@H](CN(C)C(=O)Nc2ccc3c(c2)OCO3)[C@@H](C)CN([C@@H](C)CO)C(=O)c2cc(NC(=O)Nc3ccccc3)ccc2O1`, the inhibition was -15.3% (inactive).

On to `COc1ccc(N2C(=O)C(CC(=O)Nc3ccccc3)N(Cc3ccc(OC)c(OC)c3)C2=O)cc1` (configuration not stated), for which the inhibition was 56.7% [at 12.3 µM] (active).

Regarding `COc1ccc(/C=N/N(C)C2=NS(=O)(=O)c3ccccc32)cc1OC`, the inhibition is 1.34% [at 12.3 µM] (inactive).

With `COc1ccc(-c2cnc3c(c2)C(=O)N([C@H](C)CO)C[C@H](C)[C@H](CN(C)S(=O)(=O)c2ccccc2)O3)cc1`, the inhibition is 11.4% (inactive).

With `CC12C(=O)N(c3ccccc3)C(=O)C1C(c1ccccc1)N1CCCN12` (configuration not stated), the inhibition was 6.12% [at 12.3 µM] (inactive).

In the case of `COC(=O)COc1cccc2c(=O)n(CC(=O)NCc3ccccc3)ccc12`, the inhibition is -188% [at 12.3 µM] (inactive).

Turning to `C/C=C/c1ccc2c(c1)O[C@H](CN(C)C(=O)c1ccc3c(c1)OCO3)[C@@H](C)CN([C@H](C)CO)S2(=O)=O`, the inhibition was -3.13% (inactive).

In the case of `Cc1ccc(S(=O)(=O)N(C)C[C@@H]2OCCCC[C@H](C)Oc3ccc(NS(=O)(=O)c4cn(C)cn4)cc3C(=O)N([C@H](C)CO)C[C@@H]2C)cc1`, the inhibition is -30.7% (inactive).

Source of the values: PubChem BioAssay AID651610 (Broad Institute, 2012).
